KDM5B inhibitor – inhibitors of human KDM5B histone demethylase | Q9UGL1 | KDM5B demethylase, FDH-coupled NADH fluorescence (FDH is formaldehyde dehydrogenase) | Potency, µM (doses to about 57.7 µM), usual class: inhibitors | hit rate 2.6% among 220,000; active = well fitted inhibition curve with a large enough effect; inconclusive = small, poorly fitted or top-dose-only effect; inactive = no such curve, though single readings can be large or run the other way; also: potency is read from the fitted curve at half-maximal effect; 0% is about no effect; nearly all actives have a fitted effect of over 70% in size
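Coupled FDH/NAD⁺ fluorescence readout. KDM5BΔAP 200 nM final; compound titration, 10 min RT preincubation; substrate mix 12.5 µM H3K4me3, 25 µM 2-OG, 50 µM Fe(II), 100 µM ascorbate, 0.25 mM NAD⁺, 0.25 U/mL FDH; ΔRFU over 30 min.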
IP6K1 inh – blocks human inositol hexakisphosphate kinase 1 | hit rate 0.81% among 140,000 | activity change, % (series mostly up to about 58 µM) | IP6K1 kinase, ADP-Glo luminescence, 2 h; hits give low values | AID 1645851; in the data active = activity change below about -25%; also: % is scaled to controls: 0 for no effect and ±100 for the full control effect
Target sequence (Q92551 whole entry, looked up): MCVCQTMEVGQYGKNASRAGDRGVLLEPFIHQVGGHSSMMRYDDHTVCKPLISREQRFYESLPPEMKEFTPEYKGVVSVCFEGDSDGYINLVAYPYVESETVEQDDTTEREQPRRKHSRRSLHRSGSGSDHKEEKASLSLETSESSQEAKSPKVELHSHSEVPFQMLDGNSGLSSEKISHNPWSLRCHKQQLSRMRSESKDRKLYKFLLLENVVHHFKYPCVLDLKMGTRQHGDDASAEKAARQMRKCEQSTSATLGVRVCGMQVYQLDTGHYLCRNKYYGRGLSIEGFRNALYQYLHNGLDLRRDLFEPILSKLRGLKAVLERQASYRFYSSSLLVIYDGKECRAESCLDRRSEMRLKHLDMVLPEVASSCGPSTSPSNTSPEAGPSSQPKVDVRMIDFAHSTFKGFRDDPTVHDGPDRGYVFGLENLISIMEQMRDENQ
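ADP-Glo luminescence measures ADP made by human IP6K1 during a 2 h RT reaction with ATP/IP6 (mix at 1.3 mM/130 uM); top library doses 57.5 and 19.1 uM final.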
* hit, by the source's call; i = inactive; ? = inconclusive; nt = not tested or not shown. Sampled rows, rich in hits. Any-hit rate of the full collection: about 2.7%.

SMILES	KDM5B inhibitor	IP6K1 inh
CC(C)Cn1c(=O)c(C(=O)NCc2ccccc2F)nc2cccnc21	nt	16
COc1cc(-c2ccnc3nc(C4CCCCC4)nn23)cc(OC)c1OC	25µM*	14
CS(=O)(=O)c1ccc(CN2CCC[C@H]2c2nc(-c3ccnc(N4CCC(C(N)=O)CC4)c3)no2)cc1	28µM*	-3
COc1ccc(-c2ccnc(N[C@H]3CO[C@H]4[C@@H]3OC[C@H]4OCC(N)=O)n2)cc1	32µM*	1
O=C(N[C@H](Cc1ccccn1)C1CC(O)C1)c1n[nH]c2c1CCCC2 (stereo partly specified)	i	13
O=C(Nc1cc(F)cc(F)c1)N1CCCC2(C1)Nc1cccnc1NC2=NC1CCCC1 (stereo unspecified)	14µM*	0
O=C(CSc1ncc(-c2ccc(Br)cc2)o1)N1CCCCC1	i	nt
C=CCn1cc2c3c(cccc31)[C@H](CC(C)C)N[C@H](C(=O)NCCN(C)C)C2	32µM*	-6
CS(=O)(=O)N1CCC(Cc2ccc(C(=O)NCCc3ccccc3)cc2)CC1	nt	13
O=c1c2nc(Nc3ccc(C(F)(F)F)cc3)ccc2ncn1Cc1ccccn1	?	-2
O=C(Nc1ccccc1)N[C@H]1C[C@H]2C(=O)NC[C@@H](CCC(=O)N3CCN(c4ccccn4)CC3)N2C1	25µM*	11
COc1ccc(C(C)=O)cc1CSCc1coc(-c2ccc(Cl)cc2)n1	i	nt
COc1ccc2c(c1C)CCCC2	i	nt
O=C(NCCCc1ccccc1)C1CCCN(c2nccc(Nc3ccccc3F)n2)C1 (stereo unspecified)	nt	6
O=C(c1ccncc1)N1CCC(N2CC3CC(C2)[C@H]2CCCC(=O)N2C3)CC1 (stereo partly specified)	18µM*	8
CCOC(=O)c1sc2ccccc2c1S(=O)(=O)Nc1cccc(OC)c1	i	nt
COCc1c(C(=O)N[C@@H]2CN(c3ncccn3)C[C@H]2CN(C)C)noc1C	28µM*	4
O=C(NC1CC1)c1nc(-c2ccccc2)c2ccccn12	i	17
COc1ccc(OC(=O)c2nc(SCc3ccc(F)cc3)ncc2Cl)cc1	i	-19
CC(OC(=O)c1ccc(S(=O)(=O)N(C)C)cc1)C(=O)c1ccccc1 (stereo unspecified)	i	nt
NC(=O)c1ccc(NC(=O)CCC2CCCC2)cc1Cl	i	nt
O=C(NCc1ccc2c(c1)OCO2)c1nc2cccnc2n(Cc2ccccc2)c1=O	nt	3
O=C1COc2ccc(-c3ccccc3)nc2CN1CCOc1ccccc1	i	-5
COc1ccc(-c2cc(C(=O)O)cc(S(=O)(=O)N3CCN(C)CC3)c2)cc1	16µM*	8
CC(C)S(=O)(=O)N1CC(Oc2ccc(-c3noc(-c4cccnc4)n3)cc2)C1	28µM*	-10
SMILES	KDM5B inhibitor	IP6K1 inh
CCOC(=O)/C(C#N)=C(\C=C\c1ccccc1OC(F)F)c1ccccc1	i	nt
O=C(c1ccc(Cl)s1)N1CCCC2(C1)Nc1cccnc1NC2=NC1CCCC1 (stereo unspecified)	28µM*	0
O=C(CN1CC2CC(C1)[C@H]1CCCC(=O)N1C2)NCCCN1CCCc2ccccc21 (stereo partly specified)	14µM*	-2
CCC(C)n1cc(C)c2c(C(=O)NCc3c(C)cc(C)[nH]c3=O)cc(-c3ccc(N4CCNCC4)nc3)cc21 (stereo unspecified)	nt	-12
Cc1noc(C)c1-c1nccc2c(=O)cc(N(C)c3ccccc3)oc12	?	-11
O=C(Nc1ccc(Cl)cc1)N1CCCN(c2nc3ncccc3o2)CC1	i	0
Cc1cccc(CN2CCN3C(=O)N(Cc4ccc(F)cc4)C[C@H]3C2)n1	?	-6
COc1ccc(CC(=O)NC2CCN(c3ccc4nnc(C5CC5)n4n3)CC2)cc1	nt	16
O=C(NCc1cccs1)c1nc(-c2cccnc2)c2cnccn12	25µM*	0
COCCNC(=O)c1ccc2c(c1)N(C)C(CC(=O)Nc1ccc(N)nc1)CO2 (stereo unspecified)	22µM*	9
CCC1Oc2ccc(NC(=O)c3ccccc3OC)cc2CN(Cc2ccc(OC)cc2)C1=O (stereo unspecified)	?	-4
Cc1cn2nc(C(=O)NCc3ccc(C(C)C)cc3)cc2c(N2CCSCC2)n1	14µM*	0
Fc1ccc(CSc2ccc3ccccc3n2)cc1	i	nt
O=C(c1ccc2ccnn2c1)N1CCOCC1	?	-4
COc1ccc(S(=O)(=O)NC[C@@H]2C=C(C)[C@H](CC(=O)N3CCN(C)CC3)C[C@H]2C(C)C)cc1	i	13
O=C(NCc1ccccc1)c1nc(-c2ccc3[nH]ccc3c2)no1	i	nt
CCN1C(=O)N/C(=C/c2cn(C(C)C)c3ccccc23)C1=O	i	nt
COc1cccc(-c2cn3cc(C(=O)NCCc4ccccc4F)nc3s2)c1	nt	-2
Cc1cc(C)nc(SCc2ccc(-c3nc(C4CCOC4)no3)o2)n1 (stereo unspecified)	i	-9
O=C(CCSc1ccccc1)OCC(=O)c1ccc(Cl)cc1	i	nt
O=C(c1nc2ccccc2n(C2CCCC2)c1=O)N1CCCC1	nt	11
CCN(c1ccccc1)S(=O)(=O)c1cccc(C(=O)OC2CCCCC2=O)c1 (stereo unspecified)	i	nt
CC(C)c1noc(-c2cccn3c(CNC(=O)c4ccncc4)nnc23)n1	?	5
CCn1c(SCc2nnc(C)o2)nc2sc(C)c(C)c2c1=O	i	nt
COc1ccccc1-c1cc(-c2ccccc2OC)c2onc(C)c2n1	?	-5
SMILES	KDM5B inhibitor	IP6K1 inh
O=Cc1ccc(-c2cncc(C(=O)O)c2)cc1	100µM*	-18
O=C(N[C@H]1C[C@H]2C(=O)Nc3ccc(-c4cccs4)cc3C(=O)N2C1)c1ccccc1	32µM*	-17
Cc1c(C)n(CCCN(C)C)c2ncn3nc(COc4cccc5ccccc45)nc3c12	i	nt
CCOC(=O)c1cc2c(=O)n3ccccc3nc2n(Cc2ccco2)c1=NC(=O)c1cccc(Br)c1	?	-4
Cc1ccc2c(C(=O)Nc3ccc(Cl)nc3)cnn2c1	40µM*	0
COc1cc(F)cc(-c2ncc3c(n2)OCCN(C)C3=O)c1	35µM*	-5
CN1CC(=O)N(C2CCCNCC2)Cc2c1ncnc2N1CCC(N2CCCCC2)CC1 (stereo unspecified)	?	-14
CNC(=O)c1cnn2ncccc12	32µM*	-4
c1ccc(CN2CCC[C@H]2c2nc(-c3ccc(N4CCOCC4)nc3)no2)cc1	32µM*	1
Oc1ccccc1CN1CCNc2cc(Nc3cccnc3)ncc2C1	35µM*	-22
COc1ccc(-c2ccnc3nc(Cc4cc(F)cc(F)c4)nn23)c(F)c1	i	0
Cn1cnc2c1c(=O)n(CC(=O)NCc1ccc(OC(F)(F)F)cc1)c(=O)n2C	i	nt
CCn1c(CNC(=O)c2ccc3c(c2)OCO3)nnc1SCC(=O)c1ccc(F)cc1	i	nt
O=C1Nc2ccc(/C=C/c3ccccc3)cc2C(=O)N2CC[C@H](NS(=O)(=O)c3cccs3)[C@@H]12	32µM*	-7
